The source made the active and inactive calls.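 Rule for the calls: active = peak TRPC4 channel inhibition over 30% at some tested dose, plus a fitted dose response curve; inactive = no inhibition at any dose, or no curve fitted.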
Biological target: Short transient receptor potential channel 4 (Mus musculus) (UniProt Q9QUQ5)
Test: mouse TRPC4 blockers in HEK293 cells – cell-based, HEK293 TRPC4/mu-opioid, concentration-response, selectivity assay for TRPC6 selective inhibitor project, SAR follow-up (AID 504554)
Settings: DAMGO-evoked Fluo-4 calcium ratio; series mostly up to 6.67 µM

Short transient receptor potential channel 4 (Mus musculus), sequence (Q9QUQ5 whole entry, looked up): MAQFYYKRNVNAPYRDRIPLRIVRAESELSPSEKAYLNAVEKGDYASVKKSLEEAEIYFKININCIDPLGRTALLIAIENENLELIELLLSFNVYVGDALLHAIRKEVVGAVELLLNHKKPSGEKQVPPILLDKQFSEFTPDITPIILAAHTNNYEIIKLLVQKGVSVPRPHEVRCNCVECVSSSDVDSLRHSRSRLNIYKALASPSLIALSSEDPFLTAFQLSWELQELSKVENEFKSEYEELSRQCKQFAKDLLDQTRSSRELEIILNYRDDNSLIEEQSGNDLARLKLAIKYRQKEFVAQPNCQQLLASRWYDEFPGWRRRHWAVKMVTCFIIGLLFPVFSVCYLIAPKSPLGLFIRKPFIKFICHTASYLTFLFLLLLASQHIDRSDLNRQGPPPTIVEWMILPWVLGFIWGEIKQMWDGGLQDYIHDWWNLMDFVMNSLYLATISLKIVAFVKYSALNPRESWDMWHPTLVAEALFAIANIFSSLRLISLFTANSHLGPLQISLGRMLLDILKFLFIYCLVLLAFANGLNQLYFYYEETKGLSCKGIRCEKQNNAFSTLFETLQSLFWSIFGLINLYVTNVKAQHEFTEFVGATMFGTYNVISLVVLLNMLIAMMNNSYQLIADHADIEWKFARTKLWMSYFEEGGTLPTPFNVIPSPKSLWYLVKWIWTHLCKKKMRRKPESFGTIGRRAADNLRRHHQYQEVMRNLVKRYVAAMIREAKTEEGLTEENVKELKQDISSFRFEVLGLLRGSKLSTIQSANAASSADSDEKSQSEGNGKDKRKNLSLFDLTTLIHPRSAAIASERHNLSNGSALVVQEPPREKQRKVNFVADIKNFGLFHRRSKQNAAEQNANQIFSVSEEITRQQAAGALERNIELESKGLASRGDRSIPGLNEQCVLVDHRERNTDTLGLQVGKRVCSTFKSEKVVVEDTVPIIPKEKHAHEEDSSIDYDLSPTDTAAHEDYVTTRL

**Q.** How did the outcome turn out when `COc1ccc(OC)c(CNc2ccc3c(c2)ncn3C(C)(C)C)c1` was run?
**A.** The outcome was “inactive”.

**Q.** With `CC(C)(C)n1cnc2cc(NC(=O)c3cccs3)ccc21` as the compound, how does the outcome read?
**A.** The outcome was “inactive”.

**Q.** Which outcome does the source give for `CC(C)(C)n1cnc2cc(NCc3cccs3)ccc21` here?
**A.** Its outcome is “inactive”.

**Q.** `CC(C)(C)n1cnc2cc(NCc3ccc(Cl)cc3Cl)ccc21` was tested. Which outcome did it give?
**A.** The outcome was “inactive”.

**Q.** Which outcome does the source give for `CN(C)c1ccc(CNc2ccc3c(c2)ncn3C(C)(C)C)cc1` here?
**A.** Its outcome is “inactive”.

**Q.** `COc1cccc(CNc2ccc3c(c2)ncn3C(C)(C)C)c1OC` was tested. Which outcome did it give?
**A.** Its outcome is “inactive”.

**Q.** With `CCN(CC)c1ccc(CNc2ccc3c(c2)ncn3C(C)(C)C)cc1` as the compound, how does the outcome read?
**A.** The outcome was “inactive”.

**Q.** Which outcome does the source give for `CCC(=O)Nc1ccc2c(c1)ncn2C(C)(C)C` here?
**A.** The outcome was “inactive”.

**Q.** `CC(C)(C)n1cnc2cc(NCc3ccccc3O)ccc21` was tested. Which outcome did it give?
**A.** The outcome was “inactive”.

**Q.** `CC(C)c1ccc(CNc2ccc3c(c2)ncn3C(C)(C)C)cc1` was tested. Which outcome did it give?
**A.** Its outcome is “inactive”.

**Q.** For `COc1cccc(CNc2ccc3c(c2)ncn3C)c1OC`, which outcome is on record?
**A.** Its outcome is “inactive”.

**Q.** Which outcome does the source give for `COc1cc(C(=O)Nc2ccc3c(c2)ncn3C(C)(C)C)cc(OC)c1OC` here?
**A.** The outcome was “inactive”.

**Q.** How did the outcome turn out when `COc1ccc(CNc2ccc3c(c2)ncn3C(C)(C)C)cc1` was run?
**A.** The outcome was “inactive”.

**Q.** `CCOc1ccccc1CNc1ccc2c(c1)ncn2C(C)(C)C` was tested. Which outcome did it give?
**A.** Its outcome is “inactive”.

**Q.** With `COc1ccc(CNc2ccc3c(c2)ncn3-c2ccccc2)cc1` as the compound, how does the outcome read?
**A.** Its outcome is “inactive”.

**Q.** Which outcome does the source give for `CC(C)(C)n1cnc2cc(NCc3ccccc3Cl)ccc21` here?
**A.** The outcome was “inactive”.

**Q.** With `CCOc1ccc(CNc2ccc3c(c2)ncn3-c2ccccc2)cc1` as the compound, how does the outcome read?
**A.** The outcome was “inactive”.

**Q.** For `CC(C)(C)n1cnc2cc(NCc3ccc(Br)cc3)ccc21`, which outcome is on record?
**A.** The outcome was “inactive”.

**Q.** How did the outcome turn out when `CC(C)(C)n1cnc2cc(NC(=O)c3ccc(Cl)cc3)ccc21` was run?
**A.** The outcome was “inactive”.

**Q.** With `COc1ccccc1CNc1ccc2c(c1)ncn2C(C)(C)C` as the compound, how does the outcome read?
**A.** Its outcome is “inactive”.

**Q.** `CC(C)(C)n1cnc2cc(NCc3cccc4ccccc34)ccc21` was tested. Which outcome did it give?
**A.** Its outcome is “inactive”.

**Q.** How did the outcome turn out when `CCc1ccc(CNc2ccc3c(c2)ncn3C(C)(C)C)cc1` was run?
**A.** Its outcome is “inactive”.

**Q.** With `CCOc1ccc(CNc2ccc3c(c2)ncn3C(C)(C)C)cc1` as the compound, how does the outcome read?
**A.** Its outcome is “inactive”.

**Q.** With `COc1ccc(CNc2ccc3c(c2)ncn3C(C)(C)C)cc1OC` as the compound, how does the outcome read?
**A.** The outcome was “inactive”.

**Q.** `CCOc1ccc(CNc2ccc3c(c2)ncn3C)cc1` was tested. Which outcome did it give?
**A.** The outcome was “inactive”.

**Q.** For `Cc1ccc(CNc2ccc3c(c2)ncn3C(C)(C)C)cc1`, which outcome is on record?
**A.** The outcome was “inactive”.

**Q.** `COc1ccc(CNc2ccc3c(c2)ncn3C(C)(C)C)c(OC)c1` was tested. Which outcome did it give?
**A.** Its outcome is “inactive”.

**Q.** Which outcome does the source give for `CC(C)(C)n1cnc2cc(NC(=O)c3ccccc3)ccc21` here?
**A.** Its outcome is “inactive”.

**Q.** How did the outcome turn out when `CC(=O)Nc1ccc2c(c1)ncn2C(C)(C)C` was run?
**A.** The outcome was “inactive”.

**Q.** How did the outcome turn out when `CC(C)(C)n1cnc2cc(NCc3cccc(Br)c3)ccc21` was run?
**A.** Its outcome is “inactive”.

**Q.** `CC(C)(C)n1cnc2cc(NCc3ccco3)ccc21` was tested. Which outcome did it give?
**A.** The outcome was “inactive”.

**Q.** For `CCCC(=O)Nc1ccc2c(c1)ncn2C(C)(C)C`, which outcome is on record?
**A.** Its outcome is “inactive”.

— PubChem BioAssay AID504554 (Johns Hopkins Ion Channel Center, 2011)
